Reference: ChEMBL document CHEMBL3988442, “University of Dundee, Small-Polar-MMV Screening Library” (2021)
The campaign covered roughly 38,000 compounds. About 1,200 (3.2%) showed an effect of 50% or more. The median lay at about -58%. Shown is part of a subset that was picked to be rich in strong results.

Each compound was assayed on Plasmodium falciparum (assay: Calibr Malaria Delayed Death Assay SOP). Settings: concentration 4.99e-06 (unit not given; other assays of the set use mol/L).
Assay type: functional, organism-based
Design: scale not given: in the data most compounds retested in dose-response had high values

Row | SMILES | Percent Effect [%]
1 | CC(C)CN(Cc1ccccn1)Cc1ccccc1C(=O)O | -129.3
2 | O=C1CCC2(CCN(CC[C@H](O)c3ccccc3)CC2)CN1CCO | -15.36
3 | COc1ccc(C2CCCCCN2S(N)(=O)=O)cc1 (stereo not given) | -81.61
4 | Cc1nn(C)cc1-c1cc(C(F)(F)F)nc(NC2CCCCC2)n1 | -100.7
5 | CS(=O)(=O)NC1CCN(CCOCc2ccccc2)CC1 | 2.46
6 | CCN1CCC2(CC1)CC(NCc1ccncc1)c1ccccc1O2.O=C(O)C(F)(F)F.O=C(O)C(F)(F)F.O=C(O)C(F)(F)F (stereo not given) | 77.69
7 | c1c(CN2CCOCC2)nc2n1CCN(C1CCOCC1)C2 | -53.44
8 | COc1ccccc1C(=O)Nc1c(F)c(C(=O)NCCC(C)C)nn1C | -92.84
9 | CCn1nc(C)c2ccn(CC(=O)NCC3CCCO3)c(=O)c21 (stereo not given) | -59.75
10 | Cc1cccc(C(=O)N(C)C2CCN(c3ccccn3)CC2)c1C | -82.1
11 | COc1ccc(-c2noc(CN3CC(n4cc(C)cn4)C3)n2)cc1 | -35.96
12 | Cc1nc[nH]c1CN1CCN(C(=O)C2CC2)[C@H]2CS(=O)(=O)C[C@H]21 | -108.2
13 | Cn1c(CN2CCCCCC2)cc(=O)c(O)c1CN1CCCC1 | 59.19
14 | Fc1ccc(Oc2ccc(CNCC3CNc4ccnn4C3)cn2)cc1 (stereo not given) | -107.9
15 | CC(C)N(CC1CCCN(CC(N)=O)C1)C(=O)OC(C)(C)C (stereo not given) | -15.39
16 | Cc1ccc(N2CCCC(NCc3cnc(C)s3)C2)nn1 (stereo not given) | -130.3
17 | CS(=O)(=O)CCCNC1(c2ccc(Br)cc2)CCC1 | 77.64
18 | NC(=O)c1ccc(CN2CCCC(N3CCCCCC3)C2)cc1 (stereo not given) | -140
19 | CC[C@H]1CN2CC[C@H]1C[C@@H]2CNCc1ccc(OC(F)(F)F)cc1 | 85.66
20 | CCOc1ccccc1N(C)Cc1nccn1C | 20.26
21 | CS(=O)(=O)N1CCO[C@@H]2CN(C(=O)C3CCOC3)CC[C@@H]2C1 (stereo not given in full) | -33.97
22 | O=C(NCc1cccnc1)C1=NN(c2ccccc2)C(=O)CN1 | 39.33
23 | CSCc1cc(F)ccc1CNCc1ncc[nH]1 | -2.338
24 | COc1ccccc1N1CCC(CNCc2cccc(C#N)c2)C1 (stereo not given) | 0.8345
25 | Cc1nn(C)c2c(=O)n(CC(=O)NCCN3CCCCCC3)ccc12 | 8.921
